Only some compounds are listed: those with a hit (about 11% of all), similar ones and a draw of the others.
SW480 rerep: A quantitative high throughput screen for small molecules that induce DNA re-replication in SW480 colon adenocarcinoma cells | Potency, µM (highest dose often 46.1 µM), without a hit: at the top dose re-replication activation, usual class: activators | SW480 DNA re-replication, Hoechst DNA content imaging, 48 h | 1.8% of 340,000 active | AID 624297, 2012; further: potency means the concentration at half of the fitted maximal effect; % of control where 0% means no effect; nearly all actives have a fitted effect of over 55% in size
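250 cells/well; 23 nL cpd via pin tool; 48 hr, 37 C, 5% CO2; Hoechst 40 min; imager read of total nuclear intensity, ex 405/em 500-530 nm.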
IL-1B inflam inh: qHTS for Inhibitors of Inflammasome Signaling: IL-1-beta AlphaLISA Primary Screen; THP-1 LPS/ATP IL-1B secretion, AlphaLISA, 16 h; hits give low values; activity change, % at 57.5 µM; 4.7% of 360,000 active; in the data active means activity change below about -50%; inconclusive means mostly about -30% to -49%; further: on the % scale 0 is the no-effect control and ±100 the full control effect
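THP-1 cells pretreated 1 hr with compounds (up to 57.5 uM final), then stimulated with LPS (250 ng/mL final) plus ATP (1.25 mM final); secreted IL-1B measured by AlphaLISA after 16 hr, decreased signal indicating inhibition.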
RORg inh: qHTS for inhibitors of ROR gamma transcriptional activity; Drosophila S2 Gal4-RORgamma UAS-luciferase reporter, 20 h; Potency, µM (top dose mostly 53.6 µM), for the others: at the top dose activity change, negative = inhibition, most hits filed as inhibitors; 5.4% of 310,000 active; AID 2551, 2010; further: potency means the concentration at half of the fitted maximal effect; on the % scale 0 is the no-effect control and ±100 the full control effect; nearly all actives have a fitted effect of over 60% in size
Target sequence (P51450 whole entry, looked up, the tested form may be a part): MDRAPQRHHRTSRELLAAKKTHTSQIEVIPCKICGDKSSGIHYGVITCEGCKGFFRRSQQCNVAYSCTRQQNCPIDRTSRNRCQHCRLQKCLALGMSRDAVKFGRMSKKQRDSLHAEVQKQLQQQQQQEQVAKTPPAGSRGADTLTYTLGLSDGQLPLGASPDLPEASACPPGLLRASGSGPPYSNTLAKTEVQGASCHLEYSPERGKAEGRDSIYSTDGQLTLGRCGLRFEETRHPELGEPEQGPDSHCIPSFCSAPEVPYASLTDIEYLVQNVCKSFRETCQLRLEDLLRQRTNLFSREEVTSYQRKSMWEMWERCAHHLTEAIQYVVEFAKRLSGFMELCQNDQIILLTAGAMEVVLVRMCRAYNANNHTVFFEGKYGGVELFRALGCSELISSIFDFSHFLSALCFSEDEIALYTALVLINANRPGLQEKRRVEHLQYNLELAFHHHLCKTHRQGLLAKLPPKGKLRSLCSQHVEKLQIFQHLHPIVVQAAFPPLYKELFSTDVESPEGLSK
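Stably transfected Drosophila Schneider cells are the test system, with ROR gamma fused to Gal4 and luciferase under UAS control; luminescence is read after 20 hr of 700 uM copper sulfate induction at ambient temperature.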
VP16 counter: VP16 counterscreen qHTS for inhibitors of ROR gamma transcriptional activity; Drosophila S2 Gal4-VP16 UAS-luciferase, luminescence, 20 h; Potency, µM (series often up to 53.6 µM), without a hit: top-dose activity, negative = inhibition, usual class: inhibitors; 3.5% of 310,000 active; AID 2546, 2010;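 further: Gal4-VP16 expression switched on by copper sulfate through the metallothionein promoter; potency means the concentration at half of the fitted maximal effect; on the % scale 0 is the no-effect control and ±100 the full control effect; nearly all actives have a fitted effect of over 50% in size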
MCF10A rereplic: A quantitative high throughput screen for small molecules that induce DNA re-replication in MCF 10a normal breast cells; MCF 10A DNA re-replication, Hoechst nuclear intensity, 48 h; 2.9% of 350,000 active; Potency, µM (titrated, usually from 46.1 µM), without a hit: at the top dose activity, positive = re-replication, actives largely listed as activators; further: potency means the concentration at half of the fitted maximal effect; % of control where 0% means no effect; nearly all actives have a fitted effect of over 50% in size
Starred values were filed as active, the others as inactive; ? = inconclusive; . = no result shown; [ ] = dose if it differs, or a comment. Unless noted, the call rests on the fitted dose curve; in most records, active means well fitted curve in the direction sought with a large enough effect; inconclusive means small, poorly fitted or top-dose-only effect, or another doubt; inactive means no such curve, though single readings can be large; an effect the other way counts as inactive or inconclusive.

SMILES | SW480 rerep | IL-1B inflam inh | RORg inh | VP16 counter | MCF10A rereplic
Cc1ccc(-n2c(C)cc(/C=N/NC(N)=S)c2C)cc1 | -1.6% | 34.1 | 2.82µM* | 4.47µM* | ?
S=C(Nc1ccc(Cl)cc1)NN1CCOCC1 | -4.4% | 11.8 | 11.2µM* | ? | 0.0%
CCN(CC)C(=O)c1[nH]cnc1C(=O)N[C@@H](CC(C)C)C(=O)OC(C)(C)C | -2.2% | 41.6 | ? | ? | -0.3%
N#C/C(=C\c1ccccc1)C(=O)Nc1cccnc1 | -13.6% | 12.5 | -10.2% | -5.7% | -1.9%
O=c1[nH]c2cc([N+](=O)[O-])ccc2c2cc(Br)ccc12 | . | 24.9 | . | . | .
COc1cc(/C=N/NC(=O)c2ccc3c(c2)OCCO3)c(Br)c(Br)c1O | ? | -10.5 | 13.2% | -2.3% | ?
O=[N+]([O-])c1cc(S(=O)(=O)NCCN2CCOCC2)ccc1Cl | ? | -83.7* | -12.5% | 6.0% | ?
CCn1c(C)cc(C(=O)CSc2nnc(-c3ccco3)o2)c1C | 6.51µM* | ? | . | . | 20.8%
CCCCCCCCOc1ccccc1C(=O)Nc1ccc(C(=O)OCC[N+](C)(CC)CC)cc1 | -1.5% | . | 29.0% | -5.9% | 26.6µM*
Cc1nc(NC(=O)COC(=O)CCc2ccccc2)c(Cl)cc1Cl | -5.5% | 9.6 | . | . | -4.5%
CCNc1ncc2nc(-c3cccs3)c(=O)n(-c3ccc(OC)cc3)c2n1 | . | . | -2.6% | -8.9% | .
O=C(NNC(=S)NC(=O)c1cccc([N+](=O)[O-])c1)c1ccc(Br)cc1 | ? | 73.5 | 11.2µM* | ? | 10.1%
Cc1cnc(CNC(=O)c2ccc3sc([C@H]4C[C@H](O)[C@@H](CO)O4)nc3c2)cn1 | . | 48.5 | . | . | .
Cc1ccc(NC(=O)C2(C)CCN2C(=O)C2CCCCC2)cc1C (configuration not stated) | . | 11.4 | . | . | .
Cc1nn(-c2ccccc2)c(C)c1/C=N/NC(=O)c1cc(-c2cccs2)[nH]n1 | 0.651µM* | 73.8 | 32.4% | -27.7% | 28.8%
Cc1cccc(/C=N/NC(=O)c2ccc3c(c2)OCCO3)c1O | . | . | 3.55µM* | 2.51µM* | .
COc1ccccc1NC(=S)NC1CCCCC1 | 0.0% | -16.2 | 4.47µM* | 20µM* | -0.8%
O=C(Cc1ccccc1Nc1c(Cl)cccc1Cl)OCO/N=[N+](\[O-])N1CCCC1 | . | . | ? | 17.8µM* | .
CCn1c(SCC(=O)Nc2ccc(OC)cc2)nc2nc3c(cc2c1=O)COC(C)(C)C3 | -13.0% | 0.0 | -7.7% | -12.2% | 1.1%
Cc1cc(-c2n[nH]c(=S)n2/N=C/c2ccc(Cl)c([N+](=O)[O-])c2)n[nH]1 | ? | 15.4 | -13.1% | ? | ?
COc1ccc(S(=O)(=O)Nc2ccc3c(c2)CCC3)cc1 | ? | -187.2* | 30.8% | -11.7% | 81.7%
COC1CCC2(C)C(=CCC3C4CC(O)CC4(C)CCC32)C1 (configuration not stated) | -2.4% | 6.4 | . | . | 11.5%
CCOC(=O)c1ccc(NC(=O)c2ccc(OC(C)C)c(OC)c2)cc1 | -2.1% | -18.5 | -3.3% | -12.8% | 8.3%
Cc1ccc2nc(-c3ccc(NC(=O)CN4CCN(c5ccccn5)CC4)cc3)sc2c1 | ? | . | ? | ? | 13µM*
O=C(c1ccc(S(=O)(=O)Cc2ccccc2F)c([N+](=O)[O-])c1)N1CCCCCC1 | 23.0% | -78.8* | 22.2% | 6.6% | -4.6%
SMILES | SW480 rerep | IL-1B inflam inh | RORg inh | VP16 counter | MCF10A rereplic
Cc1ccc(-c2nn(-c3ccccc3)cc2/C=N/NC(=O)CSc2nnc(C)n2-c2ccccc2)cc1 | 1.3% | -62.1* | ? | ? | 14.8%
COc1ccc(CC(=O)Nc2c(C(=O)N3CCN(c4ccccc4OC)CC3)oc3ccccc23)cc1OC | -1.6% | 22.2 | -4.5% | -4.4% | -2.7%
Cc1ccc2oc(C(=O)N(Cc3ccncc3)CC3CCCO3)c(C)c2c1 (configuration not stated) | -3.2% | 2.2 | -22.7% | -10.3% | ?
O=C(Cl)COCc1ccccc1 | . | . | -13.8% | -0.6% | .
CC(C)CN1C(=O)c2ccc(C(=O)Nc3ccncc3)cc2C1=O | -3.4% | -13.2 | ? | 20µM* | 3.6%
CCOC(=O)c1ccc(NC(=O)Nc2ncc(Cl)cc2Cl)cc1 | . | . | 1.7% | -1.7% | .
COc1ccc(OC)c(Nc2nnc(C)c(=O)[nH]2)c1 | -0.2% | 17.6 | 1.9% | 5.0% | -16.6%
CCC(c1nnnn1-c1ccc2c(c1)OCCO2)N1CCN(c2cc(C)ccc2C)CC1 (configuration not stated) | . | 7.3 | . | . | .
O=C1CC(NS(=O)(=O)c2cc(F)ccc2F)CN1c1ccc2c(c1)OCCO2 (configuration not stated) | -1.7% | 2.9 | . | . | 0.8%
COc1ccc(NC(=O)C23CC4CC(C2)CC(n2cnc(Br)n2)(C4)C3)c(OC)c1 | -7.6% | 30.6 | 5.62µM* | -41.1% | -1.1%
Cc1nnc2sc(SCc3cccc(Cl)c3)nn2c1=O | -2.7% | -99.7* | 7.2% | 29.5% | -7.6%
COc1ccc(NC2=NC(=S)N(c3ccccc3C)C23CCCCC3)cc1 | -0.2% | -15.1 | 7.08µM* | ? | 2.5%
COc1cc(/C=N/NC(=O)c2cc(C34CC5CC(CC(C5)C3)C4)[nH]n2)ccc1O | -0.3% | 11.6 | -0.5% | 0.5% | 1.3µM*
COc1ccc(NC(=O)c2cc(C3CCCCN3C(=O)c3ccccc3)on2)c(C)c1 (configuration not stated) | . | 11.0 | . | . | .
CN(C)c1ccc(C(=O)Nc2nc3c(s2)CCCC3)cc1 | -7.4% | -29.2 | 5.62µM* | 11.2µM* | 0.3%
O=C(N/N=C/c1cc(Br)ccc1O)Nc1ccccc1 | ? | -96.9* | 2.51µM* | 11.2µM* | ?
CC(C)C[C@H]1CNC(=O)C(=O)N1C[C@H]1CCCN1C[C@H](CC(C)C)N1C[C@H](CC(C)C)N(CCc2ccccc2)C(=O)C1=O | . | -74.7* | . | . | .
CC(C=O)Cc1ccc(C(C)(C)C)cc1 (configuration not stated) | . | . | 25.2% | -1.2% | .
CCC(=O)Nc1nnc(-c2ccco2)o1 | -17.3% | 23.5 | ? | -13.9% | -0.3%

Screens deposited in PubChem BioAssay by National Center for Advancing Translational Sciences (NCATS).
